High-throughput results deposited in PubChem BioAssay by National Center for Advancing Translational Sciences (NCATS).
This is a sample that favours compounds with a hit; in the whole collection about 7.7% have one here.
RE007 growth inh: less growth of the S. pombe RE007 Vpr strain; S. pombe RE007 Vpr strain, BacTiter-Glo ATP luminescence, 24 h; Potency, µM (doses to about 92.2 µM), inactives show at the highest dose activity change, negative = less growth, actives largely listed as inhibitors; hit rate 0.21% among 360,000; active = well fitted falling curve with a large enough effect; inconclusive = small, poorly fitted or top-dose-only effect; inactive = no such curve, though single readings can be large or run the other way; note: potency is the fitted concentration of half-maximal effect; nearly all actives have a fitted effect of over 50% in size
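Fission yeast RE007 carrying one integrated HIV-1 vpr copy, seeded at OD 0.01 in PMG+AL medium with 23 nL pinned compound. Grown 24 h at 30 degrees; viability read by BacTiter-Glo luminescence after 5 min.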
FMDV inh: blocks foot and mouth disease virus | FMDV antiviral cell-based qHTS | Potency, µM (top dose mostly 57.9 µM), for inactives: top-dose activity change, negative = inhibition, actives largely listed as inhibitors | hit rate 1.2% among 410,000; calls by dose curve; tested in HEK293T cells; note: read-out not given here; potency is the fitted concentration of half-maximal effect; nearly all actives have a fitted effect of over 45% in size
Tb PYK inh: blocks Trypanosoma brucei pyruvate kinase; TbPYK enzyme, Kinase-Glo Plus ATP luminescence, 45 min; hit rate 0.12% among 410,000; Q57TT1; AID 624173; Potency, µM (highest dose often 76.8 µM), without a hit: at the highest dose activity, negative = inhibition, actives largely listed as inhibitors; note: potency is the fitted concentration of half-maximal effect; nearly all actives have a fitted effect of over 50% in size
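Enzyme and substrate buffer are dispensed first and compound is pin-transferred. ADP at 130 uM final then starts the reaction, which runs 45 min at room temperature. Detection reagent is added for 10 min before luminescence is imaged.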
Sm TGR inh: S. mansoni TGR enzyme inhibition; purified TGR, DTNB reduction, TNB absorbance 405 nm; Potency, µM (series often up to 114 µM), for the others: top-dose activity change, negative = inhibition, usual class: inhibitors; hit rate 3% among 360,000; AID 485364; note: potency is the fitted concentration of half-maximal effect; nearly all actives have a fitted effect of over 60% in size
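Kinetic colorimetric format: TGR-catalysed, NADPH-driven DTNB reduction monitored via TNB absorbance. Enzyme dispensed at 20 nM; compound exposure 15 min at room temperature before reaction start.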
HCMV antiviral: human cytomegalovirus inhibition; HFF cells, HCMV-luciferase reporter, 72 h; stronger effect = lower value; activity change, negative = inhibition, % at 57.5 µM; hit rate 4.5% among 410,000; AID 1259415; in the data active = activity change below about -60%; inconclusive = no clear call, values can overlap the other calls; inactive = above about -39%
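Inhibition of viral replication was scored as loss of reporter luminescence in HFFs infected with HCMV-luciferase (MOI 1 PFU/cell) for 72 h; compounds tested at 2 doses, normalized to buffer and Salinomycin controls.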
Giardia FBPA inh: Giardia lamblia aldolase inhibition; A8B2U2; purified Giardia FBPA; Potency, µM (highest dose often 59.6 µM), for the others: at the top dose activity, negative = inhibition, hits mostly inhibitors; hit rate 0.71% among 290,000; note: potency is the fitted concentration of half-maximal effect; nearly all actives have a fitted effect of over 55% in size
Target sequence (A8B2U2 whole entry, looked up): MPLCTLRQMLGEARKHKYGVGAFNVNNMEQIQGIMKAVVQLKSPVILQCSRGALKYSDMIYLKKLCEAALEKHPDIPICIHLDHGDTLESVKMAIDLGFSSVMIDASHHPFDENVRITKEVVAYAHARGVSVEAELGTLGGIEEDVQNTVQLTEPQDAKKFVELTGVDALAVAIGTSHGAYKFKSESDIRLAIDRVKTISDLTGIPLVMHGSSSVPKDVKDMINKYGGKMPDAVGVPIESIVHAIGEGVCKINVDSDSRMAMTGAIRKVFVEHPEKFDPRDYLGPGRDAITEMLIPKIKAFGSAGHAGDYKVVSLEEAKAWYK
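40 nM FBPA preincubated 10 min at RT with compound (up to 57.5 uM final), then substrate plus GAPDH/TPI/NAD/arsenate coupling and diaphorase/resazurin added. Fluorescence read after 20 min at RT, 525/598 nm.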
The depositor's hits bear a star; ? = inconclusive; . = not tested or not shown. Unless noted, calls come from the whole dose curve; as a rule, active = well fitted curve in the direction sought with a large enough effect; inconclusive = small, poorly fitted or top-dose-only effect, or another doubt; inactive = no such curve, though single readings can be large; an effect the other way counts as inactive or inconclusive. % is set by controls: 0 for no effect and ±100 for the full control effect.

SMILES	RE007 growth inh	FMDV inh	Tb PYK inh	Sm TGR inh	HCMV antiviral	Giardia FBPA inh
CC(=O)N1CCc2cc(Br)cc(S(=O)(=O)N3CCN(c4cc(C)ccc4C)CC3)c21	.	-8%	1%	0%	-7	.
CCN(CC(=O)Nc1ccc(OC)c(OC)c1)S(=O)(=O)c1ccc(C)cc1	19%	13µM*	-7%	4%	-33	-8%
NC1=NC[C@@H](CC2CCCCC2)N1CCc1cc(C(F)(F)F)cc(C(F)(F)F)c1	53%	35µM*	3%	.	.	.
CN(CC(=O)Nc1ccccc1Cl)C(=O)COC(=O)c1ccc(Cl)nc1	7%	3%	4%	2%	0	.
O=C(c1cc2c(ccc3ccccc32)oc1=O)N1CCCC1	-22%	24%	-3%	-8%	-90*	-1%
CCOC(=O)C1(Cc2ccc(OC)cc2)CCN(C(=O)CCN2CCCC2=O)CC1	5%	31%	1%	5%	-76*	0%
CCOc1ccc(S(=O)(=O)NCCc2csc3nc(-c4ccc(F)cc4)nn23)cc1	.	-10%	1%	6%	-16	.
COc1ccc(-c2csc(NC(=O)c3ccccc3C(=O)O)n2)cc1	-9%	0%	2%	3%	-3	-3%
Cc1cc(C)c(NC(=O)CS)c(Cl)c1	13%	-19%	1%	?	-31	-2%
CC(=O)OCC1=C(C(=O)O)N2C(=O)C(NC(=O)c3ccc(COc4cccc(Cl)c4Cl)o3)C2SC1 (centres undefined)	-15%	2%	-7%	20µM*	9	-6%
CCc1nnc(NC(=O)CN2CCC(O)(c3ccccc3OC)CC2)s1	10%	.	-8%	-14%	-4	-24%
O=C(Cn1c(=O)c(C(F)(F)F)nc2ccccc21)Nc1ccc(Br)cc1F	.	-13%	-8%	5%	-2	.
O=C(Nc1ccccc1N1CCOCC1)c1ccc(Br)o1	14%	23%	-23%	6%	-63*	11%
COC(=O)c1cc2n(n1)CCN(Cc1ccc(F)cc1)C2=O	14%	-7%	-4%	-16%	-106*	5%
COc1ccc(NC(=S)N2CCN(C/C=C/c3ccccc3)CC2)cc1	-5%	15%	-11%	-4%	-65*	0%
Cc1cc(C)c(CN2CCN(C(=O)Cn3cc(C)c(=O)[nH]c3=O)CC2)c(C)c1	.	.	.	.	-21	.
COc1ccc(-c2ccc(C(C)=O)cc2)cc1C1C2C=CCC(C)C2C(=O)N1Cc1ccccc1 (centres undefined)	.	.	.	.	.	-5%
COc1cccc2cc(C(C)N(CCCN3CCOCC3)C(=S)Nc3ccc(C)c(C)c3)oc12 (centres undefined)	-3%	-13%	-8%	6%	-16	-3%
CC(C)C(=O)Nc1ccc2nc(SCC(=O)N3CCc4ccccc43)sc2c1	.	35µM*	3%	-10%	-11	.
Cc1ccc(CCNC(=O)CCSCc2ccccc2F)cc1	.	-1%	-3%	0%	6	.
Cc1ccc(C2=Nc3ccccc3N=C(c3ccc(F)cc3)C2)c(O)c1	.	-24%	2%	-2%	26	.
CCC(=O)N1CCN(c2ccc(NC(=O)COc3ccccc3[N+](=O)[O-])cc2)CC1	-2%	28µM*	2%	-18%	-21	5%
FC(F)(F)c1nnc2c(Sc3ccccc3)nc3ccccc3n12	-12%	31%	2%	?	-101*	17%
O=C(O)c1cccc(N/N=C/c2ccc(F)c(F)c2)c1	5%	-33%	-2%	-9%	33	-1%
O=C(Cc1ccc(Cl)cc1)NCC(c1cccs1)S(=O)(=O)c1ccccc1 (centres undefined)	.	-19%	-4%	8%	-16	.
SMILES	RE007 growth inh	FMDV inh	Tb PYK inh	Sm TGR inh	HCMV antiviral	Giardia FBPA inh
COc1ccc2cc(-c3nnc(Nc4ccccc4)s3)c(=O)oc2c1	.	7%	-5%	6%	5	.
CCOc1ccc(S(=O)(=O)NCC(c2ccco2)S(=O)(=O)c2ccc(C)cc2)cc1 (centres undefined)	.	31%	1%	0.32µM*	-20	.
Cc1ccc(Cc2c(C)nc3nc(SCC(=O)NC4CCC(C)CC4)nn3c2C)cc1 (centres undefined)	.	-9%	0%	1%	-19	.
Cc1ccc(/C=N/NC(=O)c2ccc3nc[nH]c3c2)o1	3%	-12%	4%	-1%	-60*	-2%
CSc1ccc(CCNC(=O)c2ccc3c(c2)nc2n3CCC(C)C2)cc1 (centres undefined)	.	?	0%	5%	-29	.
COc1cccc(-n2cnnc2SC(C)C(=O)NC2CCCC2)c1 (centres undefined)	1%	-8%	-13%	50µM*	98	.
CN(C)c1ccc(C(c2nnnn2C(C)(C)C)N2CCN(C(=O)c3ccco3)CC2)cc1 (centres undefined)	-6%	-9%	-27%	16µM*	50	0%
CCC(C)NC(=O)c1ccc2c(c1)N(Cc1ccccc1)C(=O)c1ccccc1S2(=O)=O (centres undefined)	.	-9%	1%	1%	-15	.
COc1cccc(CNC(=O)[C@H]2CCCN2C(=O)[C@H]2CCCN2C(=O)c2ccc(C)c(C)c2)c1	.	.	.	.	-27	.
COC(=O)c1cc2sc(Cl)cc2n1CC(=O)Nc1cc(C)cc(C)c1	.	-1%	-1%	-2%	-22	.
Cc1nc(NS(=O)(=O)c2ccccc2)sc1NC(=O)Nc1ccccc1	-1%	18%	-9%	.	-25	3%
CCCCCCOc1ccc(/C(C)=N/NC2=NCCN2)cc1	35µM*	-18%	10%	1%	-96*	?
COc1cccc(-c2nc(CS(=O)(=O)CC(=O)NC3CCCCCC3)c(C)o2)c1	-5%	-18%	3%	?	-14	3%
Cc1ccc(CNCc2ccccc2Cl)s1	.	10%	2%	4%	-3	.
Cc1ccc(S(=O)(=O)c2nc(-c3ccccc3)oc2N2CCCC2)cc1	23%	-7%	22%	2µM*	-35	.
O=C1C=C(C2OC(CO)C(O)C2O)C(=O)N1 (centres undefined)	-10%	40µM*	-12%	.	-16	.
O=C1C=C[C@]23OCC[C@@]2(c2ccccc2)CCCC3=C1	.	.	.	.	-4	.
